In PubChem BioAssay (NCI):
Several values for one entry are separate records, joined by “and”; a condition that tells them apart may be missing. Equal values may be shown once. About 83,000 compounds went through this panel and 20% of them were active in at least one assay; those are over-represented in the sample as a whole.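 The endpoint reported here, percent growth, reads 100 for growth as untreated, 0 for no net growth and -100 for all cells dead.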 Unmarked numbers belong to inactive results. Activity calls are given as the source filed them.

system: LOX IMVI melanoma; assay: NCI-60 one-dose screen, 48 h (100 = growth as untreated, 0 = no growth, -100 = all killed); details: 0.01 µM
Protocol: Growth inhibition of the LOX IMVI human tumor cell line is measured as a screen for anti-cancer activity. Cells are grown in 96 well plates and exposed to the test compound for 48 hours. Compounds are tested at a single concentration, which is 10^-5 M for most compounds. The reported endpoint is percent growth (GI% or GIPRCNT), where numbers from 0 - 100% represent growth inhibition, and numbers from -100% - 0 represent cell death. For example, a value of 40 represents 60% growth inhibition. A value of 0 means no net growth occurred over the course of the experiment. A value of -40 indicates 40% of cells at the beginning of the experiment died by the end of the experiment. A value of -100 means all cells are dead at the end of the experiment.
NCI-60 Human Tumor Cell Lines Screen was performed using the standard one-dose NCI protocol, which is described in more detail at https://dtp.cancer.gov/discovery_development/nci-60/default.htm.
Compounds with GIPRCNT values below 10 were considered active. Activity score was based on GIPRCNT using the following formula: […]
Score is 0 for GIPRCNT values of 100 or above, 50 for GIPRCNT values of 0, and 100 for GIPRCNT values of -100.

Structure (SMILES)	growth [%]
CC(=O)O[C@H]1C(=O)[C@@]2(C)[C@H]([C@H](OC(=O)c3ccccc3)[C@]3(O)C[C@H](OC(=O)[C@H](O)[C@@H](NC(=O)c4ccccc4)c4ccccc4)C(C)=C1C3(C)C)[C@]1(OC(C)=O)CO[C@@H]1C[C@@H]2O	35.4

same assay, conditions: 2.5 µM

Structure (SMILES)	growth
CC(=O)O[C@H]1C(=O)[C@@]2(C)[C@H]([C@H](OC(=O)c3ccccc3)[C@]3(O)C[C@H](OC(=O)[C@H](O)[C@@H](NC(=O)c4ccccc4)c4ccccc4)C(C)=C1C3(C)C)[C@]1(OC(C)=O)CO[C@@H]1C[C@@H]2O	9.12% (active)

same assay, conditions: 5 µM

Structure (SMILES)	growth [%]
CC(=O)O[C@H]1C(=O)[C@@]2(C)[C@H]([C@H](OC(=O)c3ccccc3)[C@]3(O)C[C@H](OC(=O)[C@H](O)[C@@H](NC(=O)c4ccccc4)c4ccccc4)C(C)=C1C3(C)C)[C@]1(OC(C)=O)CO[C@@H]1C[C@@H]2O	42.1

same assay, conditions: 10 µM

Structure (SMILES)	growth
COc1ccc2oc(-c3ccc(Cl)cc3)c(N3CCN(C)CC3)c2c1	-87.5% (active)
COc1cc(N)ccc1Nc1c2ccccc2nc2ccccc12	-23.6% (active)
CC(=O)O[C@H]1C(=O)[C@@]2(C)[C@H]([C@H](OC(=O)c3ccccc3)[C@]3(O)C[C@H](OC(=O)[C@H](O)[C@@H](NC(=O)c4ccccc4)c4ccccc4)C(C)=C1C3(C)C)[C@]1(OC(C)=O)CO[C@@H]1C[C@@H]2O	35.1% and 42.3%
CC1CCC2(C(=O)O)CCC3(C)C(=CCC4C5(C)CC(O)C(O)C(C)(CO)C5C(O)CC43C)C2C1C (stereo not given)	107%
O=C(NC(=S)Nc1ccccn1)c1ccccc1	94.9%
O=c1[nH]cc(/C=N\Nc2ccccc2)c(=O)[nH]1	45.8%
S=P(N1CC1)(N1CC1)N1CC1	99.2% and 80.5%
COc1ccc(C(C#N)=C2C=CC(=NO)C=C2)cc1	59.5%
ClCCn1c(CCl)nc2ccc(Cl)cc21	2.97% (active)
CC[C@@]1(OC(=O)CN(C)C)C(=O)OCc2c1cc1n(c2=O)Cc2cc3c(N)cccc3nc2-1	-39.3% (active)
CN(CC(=O)O)c1ccc(/C=C/c2ccnc3ccccc23)cc1	94.8%
CCOC(=O)[C@]1(Br)CC[C@@]1(Br)C(=O)OCC	82.5%
COc1ccc(N)c2c1C(=O)c1ccccc1C2=O	104%
Cc1c(-c2ccccc2)[nH]c2ccccc12	81.5%
Cc1cc(N=C2C=CC(=[N+](C)C)C=C2)c(N)cc1N	79%
N#C/C(=C/N1C(=O)/C(=C/c2ccc([N+](=O)[O-])cc2)SC1=S)c1nc2ccccc2s1	88%
COc1cccc(C(c2cc3c(cc2O)OCO3)N2CCOCC2)c1OC (stereo not given)	97.3%
COc1ccc2c(c1)[nH]c1c(/C=C/c3ccccc3)nccc12	63.4%

Structure (SMILES)	growth
O=Nc1ccc(Nc2ccccc2)cc1	23.5%
CCC(C)(c1ccc(O)c(C)c1)c1ccc(O)c(C)c1	104%
O=S(=O)(c1cc(Cl)ccc1O)c1cc(Cl)ccc1O	93.5%
NCc1c(O)ccc2ccccc12	101%
Cn1ncc2cc3c(Nc4ccc(Cl)cc4)cccc3nc21	87%
O=C1C=CC(=O)N1c1ccc(N2C(=O)C=CC2=O)cc1	85%
N#CC(=C1C=CC(=NO)C=C1)c1ccccc1	-6.53% (active)
CN(C)c1ccc(/C=C/c2ccnc3ccccc23)cc1N	71.4%
O=[N+]([O-])c1cc(S(=O)(=O)Nc2ccccc2)ccc1Cl	77.6%
Cn1c2nc3ccccc3c-2nc2ccccc21	99.5% and 86.1%
Cc1cc(C)c(N2C(=O)CC(Sc3ccccc3N)C2=O)c(C)c1 (stereo not given)	69.9%
O=C(O)c1ccccc1.[Ag]	17%
S=C1SCN(CCc2ccccc2)CN1CCc1ccccc1	90.9%
O=C1c2cccc3cc([N+](=O)[O-])cc(c23)C(=O)N1CCN1CCCC1	-65.9% (active)
Nc1nc(N)c2cc(Sc3ccc4ccccc4c3)ccc2n1	21%
C=C1N(C)c2ccc(Cl)cc2C1(C)C	51.9%
Cc1cc(O)c2c(c1O)C(=O)C13C(=C2O)C(=O)C2C(O)C1C1C(O)C3C(=O)C3=C(O)c4c(O)cc(C)c(O)c4C(=O)C321 (stereo not given)	7.97% (active)
O=C1C(Cl)=C(Cl)C(Cl)(Cl)C(Cl)C1(Cl)Cl (stereo not given)	96.2%

same assay, conditions: 100 µM

Structure (SMILES)	growth [%]
S=P(N1CC1)(N1CC1)N1CC1	33
